ChEMBL document CHEMBL1157539, “Thousands of chemical starting points for antimalarial lead identification” (Nature, 2010)

system: Plasmodium falciparum; experiment: GSK_TCMDC: Inhibition of Plasmodium falciparum Dd2 in whole red blood cells, using parasite LDH activity as an index of growth. Test compounds present at 2uM; format: functional

| SMILES | Inhibition [%] |
| --- | --- |
| Clc1ccccc1/C=C/c1cncnc1Nc1ccc2[nH]c(Cc3ccccc3)nc2c1 | 26 |
| COc1ccc2c(c1)CC(C)(C)NC2CCCCCCCCC1NC(C)(C)Cc2cc(OC)ccc21.O=C(O)C(=O)O (stereo not given) | 62 |
| O=C(Nc1ccc2c(c1)CCC2)c1ccc(CN2CCCN(Cc3cccc(O)c3)CC2)cc1.O=C(O)C(F)(F)F | 46 |
| CC(C)(CNCc1ccc(C(F)(F)F)cc1)c1nc(-c2ccc(Cl)c(O)c2)c(-c2ccncc2)[nH]1.Cl | 98 |
| CCOc1cccc(C(=O)Nc2cccc(CN3CCCN(Cc4ccc(O)cc4)CC3)c2)c1.O=C(O)C(F)(F)F | 31 |
| COc1ccc2cc(CNCCCCCCNCc3ccc4cc(OC)ccc4c3)ccc2c1.CS(=O)(=O)O | 92 |
| O=C(/C=C/c1cccc(Br)c1)NCCCCCN1CCC(c2c[nH]c3ccccc23)CC1 | 15 |
| COc1cc2c(cc1OCCN1CCC(N3CCCCC3)CC1)N(C(=O)/C=C/c1ccccc1OC(F)(F)F)CC2.Cl | 93 |
| CN(C)CCCNCc1ccc(-c2ccc(CNCCc3ccccc3)cc2)cc1.O=C(O)C(F)(F)F | 87 |
| N#Cc1cccc(CNC(=O)c2cccc(Nc3ccnc4ccc(F)cc34)c2)c1.O=C(O)C(F)(F)F | 26 |
| Cc1ccc(Cc2c[nH]c(NCCSCc3ccc(CN(C)C)s3)nc2=O)cn1 | 0 |
| CCc1c(C)nc(-n2nc(C)cc2NC(=O)CC(c2ccccc2)c2ccccc2)[nH]c1=O | 98 |
| CCCCOP(=O)(COc1ccc(CCN(CC(O)COc2cccc3[nH]c4ccccc4c23)CC(O)COc2cccc3[nH]c4ccccc4c23)cc1)C1CCCCC1 (stereo not given) | 92 |
| CCCCCCN(CCCCCC)CC(O)c1c(OC)ccc2ccccc12.Cl (stereo not given) | 100 |
| O=C(Nc1ccc(Cl)cc1)c1ccc(CN2CCCN(Cc3cccc(Cl)c3)CC2)cc1.O=C(O)C(F)(F)F | 15 |
| CO/C(=C\C=C\c1cc2cc(Cl)c(Cl)cc2[nH]1)C(=O)NCC(C)(C)CN(C)C | 27 |
| Fc1ccc2[nH]c(-c3cccc(-c4ccc(CNCCc5ccncc5)cc4)c3)nc2c1.O=C(O)C(F)(F)F | 100 |
| Cc1nc(-c2ccc(-c3ccc(NC(=O)c4coc5ccc(N6CC(C)NC(C)C6)cc45)cc3)c(C)c2)no1.Cl (stereo not given) | 88 |
| COc1cccc(NC(=O)Nc2ccc(C)c(-c3ccc(C(=O)Nc4ccncc4)cc3)c2)c1 | 64 |
| CCn1c(-c2nonc2N)nc2c(-c3cccc(NC(=O)Nc4ccc(Cl)cc4)c3)ncc(OCCCN)c21.O=C(O)C(F)(F)F | 72 |

| SMILES | Inhibition [%] |
| --- | --- |
| NC1CCCN(Cc2cccc(-c3ccc(-c4nc5ccccc5[nH]4)cc3)c2)C1.O=C(O)C(F)(F)F (stereo not given) | 73 |
| O=C(/C=C/c1ccc(C(F)(F)F)cc1)NCCCCCN1CCCN(C(=O)Nc2ccc(Cl)c(Cl)c2)CC1 | 17 |
| COc1ccc(-c2cccc(NC(=O)c3cccc(Cl)c3)c2)cc1CN1CCCN(C)CC1.O=C(O)C(F)(F)F | 99 |
| CN1CCN(c2ccc3nccc(CCN4CCC(NCc5ccc6c(n5)NC(=O)CO6)CC4)c3n2)CC1.Cl | 3 |
| NC1CCN(c2nc(NCCc3ccc(O)cc3)nc(NCc3ccccc3-c3ccccc3)n2)CC1.O=C(O)C(F)(F)F | 32 |
| O=C(Nc1ccc(Cl)cc1)c1ccc(CN2CCCN(Cc3cccc(F)c3)CC2)cc1.O=C(O)C(F)(F)F | 8 |
| O=c1ccc(-c2nc3cc(Cl)c(Cl)cc3n2Cc2ccc(Cl)cc2Cl)c[nH]1 | 67 |
| O=C(COc1cnc2ccccc2n1)Nc1ccccc1Sc1ccc(Cl)cc1 | 100 |
| CCC1CCCCN1S(=O)(=O)c1ccc(OC)c(N2CCN(C(=O)C(Cl)(Cl)Cl)CC2)c1 (stereo not given) | 29 |
| COc1cc(OC)c2c(C)cc(NCCCN3CCOCC3)nc2c1 | 3 |
| O=C(Nc1ccccc1)Nc1cccc(-c2cccc(-c3nc4cc(F)ccc4[nH]3)c2)c1 | 41 |
| Cc1noc(C)c1-c1cccc(CNCc2ccc(-c3cccc(-c4nc5cc(F)ccc5[nH]4)c3)cc2)c1.O=C(O)C(F)(F)F | 84 |
| O=C(NCCCN1CCCC1=O)c1cnc(N2CCC(Oc3ccccc3)CC2)c(Cl)c1 | 93 |
| CCOc1cc(C)ccc1C1CCN(CCCCNC(=O)c2ccc(-c3ccc(C(F)(F)F)cn3)cc2)CC1.Cl | 45 |
| CC(C)(C)c1ccc(O)c(CNC2CCCCC2)c1.Cl | 98 |
| Cl.O=C(C=Cc1ccc(F)cc1)NC1CCC(CCN2CCc3ccc(-c4cnccn4)cc3CC2)CC1 (stereo not given) | 65 |
| CC(C)CCN1CCC(Oc2ccc(NC(=O)c3cccs3)cc2Cl)CC1.O=C(O)C(F)(F)F | 96 |
| COc1cc(C(=O)NCCCN2CCN(c3cccc(Cl)c3)CC2)ccc1-c1nc2cc(Cl)c(F)cc2[nH]1 | 81 |
| O=C(NCCc1ccc(O)cc1)n1c2ccccc2c2ccccc21 | 76 |
| Cc1c(Cl)ccc2c(C(=O)Nc3ccncc3)cc(-c3cccnc3)nc12 | 83 |
